# Experimental data published in PubChem BioAssay AID1117359 (Southern Research Institute, 2015).
# Among all 1,500 compounds or so, about 460 (31%) were called active.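 The calls were made as follows: active = viability at or below 80% at any tested concentration, marking the compound as toxic; inactive = the rest.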 Only a sample is shown. Entries with a potency or affinity are not part of this list.
# Assay: THP-1 cell cytotoxicity, dose response, cytotoxicity control for Vif-APOBEC3G degradation inhibitor project, THP-1 cells (AID 1117359)
# Conditions: THP-1 viability, CellTiter-Glo luminescence, 72 h; series mostly up to 40 µM; viability: at the top concentration
row,Structure (SMILES),viability
1,O=C(O)CCCNc1cc(N2CCC3(CC2)OCCO3)c2noc3c2c1C(=O)c1ccccc1-3,89.7% (inactive)
2,Cc1ccc(NC(=O)CSc2nc(CSc3ccc(C)cc3)cc(=O)[nH]2)cc1,103% (inactive)
3,COc1ccc(N(CC(=O)NCCC2=CCCCC2)S(=O)(=O)c2ccccc2)cc1,83.4% (inactive)
4,COc1cc([N+](=O)[O-])c(N2CCOCC2)c([N+](=O)[O-])c1OC,87% (inactive)
5,CC(C)C1Nc2ccc(C(=O)O)cc2C2C=CCC21 (stereo not drawn),87.3% (inactive)
6,O=C1NN(c2ccc(Cl)cc2)C(=O)/C1=C\c1ccc(-c2cccc(C(=O)O)c2)o1,97.9% (inactive)
7,Fc1cc(F)cc(NC(=S)NCCCN2CCOCC2)c1,106% (inactive)
8,CC(C)OP(=O)(OC(C)C)C(O)c1ccc(N(C)C)cc1 (stereo not drawn),111% (inactive)
9,Cc1ccc(Oc2ccc(/C=N/O)cn2)cc1,89.2% (inactive)
10,CCOC(=O)C(C#N)(Cc1ccc2ccccc2n1)Cc1ccc2ccccc2n1,83.9% (inactive)
11,O=C(CCl)N1N=C(c2ccco2)CC1c1ccco1 (stereo not drawn),108% (inactive)
12,Cc1cccc(NC(=O)CNC(=O)c2cccc(-n3cccc3)c2)c1C,95.8% (inactive)
13,C/C(N)=C(/C#N)C(=O)CSc1nnc(Nc2c(C)cccc2C)s1,92.9% (inactive)
14,O=C(O)CCCCC1SCC2NC(=O)NC21 (stereo not drawn),118% (inactive)
15,CN(C(=O)CSc1ncnc2sccc12)C1CCCCC1,93.3% (inactive)
16,O=C(O)CC(C(=O)O)N1C(=O)/C(=C/C=C/c2ccco2)SC1=S (stereo not drawn),97.4% (inactive)
17,O=C1/C(=C/C=C/c2ccco2)SC(=S)N1c1ccc(O)cc1,83.6% (inactive)
18,CC(C)(C)C1CCC(OC(=O)C[N+]2(C)CCCCC2)CC1 (stereo not drawn),82.8% (inactive)
19,CCOc1ccccc1C(=S)NC1CCCCC1,101% (inactive)
20,Cc1nn(CC(=O)NC2CC2)c(C)c1S(=O)(=O)N(C)C,102% (inactive)
21,CC(C)(C)c1cc(N/C=C\c2nnnn2-c2ccc(Br)cc2)no1,102% (inactive)
22,CC1CCN(Cc2c(O)ccc3c2O/C(=C\c2ccco2)C3=O)CC1,85.3% (inactive)
23,O=C1OC(c2ccc(F)cc2)=C/C1=C\c1ccc([N+](=O)[O-])o1,88% (inactive)
24,CCCSC1=N/C(=C\c2ccc([N+](=O)[O-])o2)C(=O)S1,98.9% (inactive)
25,CCOc1ccc(NC(=O)C2CCCN(S(=O)(=O)c3c(C)n[nH]c3C)C2)cc1 (stereo not drawn),102% (inactive)
26,Cc1ccc(C)c(/C(O)=C2/C(=O)C(=O)N(CCN3CCOCC3)C2c2ccco2)c1 (stereo not drawn),99.1% (inactive)
27,CNc1ccc(Br)cc(C(=O)/C=C/c2ccc(OC)cc2OC)c1=O,98.3% (inactive)

row,Structure (SMILES),viability
1,CC(=O)c1c(C)[nH]c(C(=O)OCC(=O)C(C)(C)C)c1C,92.6% (inactive)
2,COC(=O)c1sccc1NC(=O)CC1C(=O)NCCN1C(=O)Nc1ccccc1 (stereo not drawn),101% (inactive)
3,N#C/C(=C/c1ccc(Br)o1)C(N)=S,85.2% (inactive)
4,COc1ccc(NC(=O)O/N=C/c2ccccc2Cl)cc1,102% (inactive)
5,CCOC(=O)C1(C)NC(c2ccco2)C2C(=O)N(CC)C(=O)C21 (stereo not drawn),110% (inactive)
6,O=C1CC(c2ccco2)CC(O)=C1C=NCC1CCNCC1 (stereo not drawn),84% (inactive)
7,Cc1cccc(/C=C(\C(=O)O)c2ccc(S(=O)(=O)N3CCCC3)s2)c1,85.2% (inactive)
8,O=C(C1CCN(S(=O)(=O)N2CCC3(CC2)OCCO3)CC1)N1CCOCC1,94.2% (inactive)
9,COc1ccccc1NCCC(=O)OCC(=O)NCc1ccco1,108% (inactive)
10,CCOC(=O)c1ccc(NC(=O)CSCc2ccco2)cc1,98.2% (inactive)
11,Cc1ccc(NC(=O)CNC(=O)COc2ccccc2)nc1,103% (inactive)
12,COc1cccc(C(=O)N2CCN(Cc3nc(CC4CC4)no3)CC2)c1,102% (inactive)
13,CCCCC(O)(CCCC)C(=O)N/N=C(\C)c1ccc(Cl)cc1,95.1% (inactive)
14,NC(=O)c1ccc(N2CCN(c3ccc(O)cc3)CC2)c([N+](=O)[O-])c1,92% (inactive)
15,CCC(=O)Nc1ccc(S(=O)(=O)NC[C@H]2O[C@@H](n3cc(C)c(=O)[nH]c3=O)C[C@@H]2O)cc1,92.5% (inactive)
16,C=C(C)C1CC=C(C)/C(=N\NC(=O)CCC(=O)Nc2ccc(C)c(C)c2)C1 (stereo not drawn),87.5% (inactive)
17,c1coc(CNc2nc(-c3cccs3)cs2)c1,91.9% (inactive)
18,O=C(Nc1cc(Cl)cc(Cl)c1)c1coc(=O)c(Br)c1,105% (inactive)
19,C[c-]1[c-](C)[c-](C)[c-](C)[c-]1C.[Fe].c1cc2nccc(N3CCCC3)[c-]2c1 (stereo not drawn),83.7% (inactive)
20,CCn1c(SC(C)C)nnc1-c1cc(-c2ccccc2)sc1N,92.6% (inactive)
21,COc1ccc(C(=O)O)cc1S(=O)(=O)N1CCCc2ccccc21,84.4% (inactive)
22,COCCn1c(SCC(=O)Nc2ccccc2F)nc2c([nH]c3ccccc32)c1=O,102% (inactive)
23,CC1=C(C#N)C(=O)N(C2CCS(=O)(=O)C2)C(=O)/C1=C\c1ccc(C)o1 (stereo not drawn),101% (inactive)
24,S=c1[nH]nc(COc2ccc(Cl)cc2)n1Cc1ccccc1,83.4% (inactive)
25,CCCC(=O)NC(C)C(c1cccs1)N1CCN(C)CC1 (stereo not drawn),117% (inactive)
26,CCOc1ccccc1N1C(=O)CC(Nc2ccc(N3CCOCC3)cc2)C1=O (stereo not drawn),91.4% (inactive)
